High-throughput results deposited in PubChem by National Center for Advancing Translational Sciences (NCATS).
KB-3-1 tox – KB-3-1 parental cell cytotoxicity; KB-3-1 viability, CellTiter-Glo ATP luminescence, 72 h; Potency, µM (doses to about 46.1 µM), usual class: cytotoxic; 400,000 compounds, 1.4% hits; AID 1347075; also: % is scaled to controls: 0 for no effect and ±100 for the full control effect; nearly all actives have a fitted effect of over 60% in size
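Luminescent ATP read-out (CellTiter-Glo) measures survival of drug-naive KB-3-1 cells after 72 h compound exposure at 37 °C. Titration series was screened from lowest to highest concentration, with DMSO vehicle plates as background controls.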
HepG2 viability – kills HepG2 cells in TGF-b inhibitor counter-screen. Potency, µM (doses to about 46.1 µM), for inactives: at the highest dose activity change, negative = cytotoxicity, hits mostly cytotoxic. AID 588856. HepG2 CAGA-GFP viability, ATP luminescence, 18 h. 410,000 compounds, 0.76% hits
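HepG2 CAGA-GFP cells (1000/well, DMEM with 1% FBS) received compound, then TGF-beta at 500 pg/mL final, and were incubated 18 hours at 37 degrees C. Viability was read by CellTiter-Glo luminescence. Media-only wells were set as complete cell-killing and DMSO as no toxicity.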
HT1080 IDH1KD tx – kills HT-1080 cells with IDH1 knockdown; HT-1080 IDH1 knockdown viability, ATP luminescence, 48 h; Potency, µM (doses to about 46.1 µM), inactives show at the highest dose activity, negative = toxicity, usual class: cytotoxic; 360,000 compounds, 2% hits;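 also: 0% = DMSO wells and -100% = cell-free medium wells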
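In this qHTS, HT-1080 cells depleted of IDH1 are exposed for 48 h at 37 °C to compound titrations. Toxicity is scored from CellTiter-Glo luminescence, with DMSO as full viability and medium alone as none.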
KB-V1 MDR tox – kills drug-selected multidrug resistant KB-V1 cells; 400,000 compounds, 3.4% hits; Potency, µM (doses to about 46.1 µM), most hits filed as cytotoxic; KB-V1 MDR cells viability, CellTiter-Glo, 72 h; AID 1347076; also: % is scaled to controls: 0 for no effect and ±100 for the full control effect; nearly all actives have a fitted effect of over 60% in size
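Luminescent ATP read-out (CellTiter-Glo, 10 min) measures survival of drug-selected KB-V1 MDR cells after 72 h, 37 degrees C compound exposure. Medium: phenol-red-free DMEM, 10% FBS. Values from fitted concentration-response curves.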
TGFb inhibitor – TGF-b pathway inhibition. Potency, µM (titrated, usually from 46.1 µM), for inactives: at the highest dose activity, negative = inhibition, usual class: inhibitors. HepG2 CAGA-GFP TGF-b/SMAD3 reporter, GFP fluorescence, 18 h; TGF-beta stimulated, 500 pg/mL final. 410,000 compounds, 1.2% hits; also: % is scaled to controls: 0 for no effect and ±100 for the full control effect; nearly all actives have a fitted effect of over 65% in size
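HEPG2 CAGA-GFP reporter cells (1000/well, DMEM with 1% FBS) received compounds, then recombinant TGF-beta at 500 pg/mL final for 18 hours at 37 degrees C. Per-cell GFP summed per well was normalised to unstimulated and stimulated DMSO controls before curve fitting.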
HT1080NT lethal – kills 2HG-producing HT-1080-NT fibrosarcoma cells | HT-1080-NT fibrosarcoma viability, CellTiter-Glo ATP luminescence, 48 h | Potency, µM (series often up to 46.1 µM), for the others: top-dose activity, negative = less viability, most hits filed as cytotoxic | 360,000 compounds, 1.6% hits;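 also: NT is the 2HG producing partner of a matched IDH1 knockdown line; 0% = DMSO-treated cells and -100% = media-only wells without cells; nearly all actives have a fitted effect of over 55% in size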
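Toxicity toward the 2HG-producing NT line was scored as %Activity, normalised to DMSO and no-cell wells, from CellTiter-Glo luminescence after 48 hours' treatment.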
* hit, by the source's call; i = inactive; ? = inconclusive; nt = no result shown; [ ] = remark or other dose. Compounds with a hit are over-represented: about 6.6% of the library has one in this group of screens. Calls follow the shape of the dose curve; as a rule, active = well fitted curve in the direction sought with a large enough effect; inconclusive = small, poorly fitted or top-dose-only effect, or another doubt; inactive = no such curve, though single readings can be large; an effect the other way counts as inactive or inconclusive. Potency is read from the fitted curve at half-maximal effect.

SMILES | KB-3-1 tox | HepG2 viability | HT1080 IDH1KD tx | KB-V1 MDR tox | TGFb inhibitor | HT1080NT lethal
Cc1ccc(C)c(CN2C(=O)c3ccccc3S(=O)(=O)c3ccc(C(=O)N4CCCCC4)cc32)c1 | nt | -3.6% | nt | nt | nt | nt
Cc1cc(Cl)ccc1OCC(=O)Nc1ccccc1N1CCOCC1 | ? | -7.7% | -24.1% | 14.6µM* | -0.5% | -23.4%
O=C(NC1CC1(c1ccccc1)c1ccccc1)c1ccccc1 (stereo not given) | ? | -6.1% | 13.0% | 16.4µM* | -22.4% | 7.8%
CCC(=Cc1ccccc1O)c1ccncc1 | i | -29.8% | -16.6% | i | 0.0% | -11.8%
CC(C)(C)c1ccc(C(=O)c2c[nH]c(C(=O)NCCCN3CCOCC3)c2)cc1 | i | -0.6% | -2.9% | 18.4µM* | -14.0% | 4.0%
COc1ccccc1CNc1nc(-c2ccco2)nn1C(=O)c1ccccc1[N+](=O)[O-] | i | -38.3% | nt | i | -13.9% | nt
NC(Cc1ccc(C(F)(F)F)cc1)c1csc(NC(=O)Nc2ccccc2)n1 (stereo not given) | i | 15.8µM* | 16.4µM* | i | ? | ?
CS(=O)(=O)N1CCN(/[N+]([O-])=N/Oc2ccc([N+](=O)[O-])cc2[N+](=O)[O-])CC1 | nt | -99.1% | nt | nt | ? | nt
O=C1CCC(C(=O)OCC(=O)c2ccccc2)N1 (stereo not given) | i | -3.7% | 17.3% | i | ? | 17.5%
O=c1[nH]c(SCc2ccccc2Cl)nc2c1CCC2 | i | 5.9% | 1.6% | i | 17.9% | -1.4%
O=[N+]([O-])c1ccc(-c2cnc(SCc3ccccc3Cl)[nH]2)cc1 | ? | -32.1% | ? | ? | -10.3% | ?
CCOc1ccc(S(=O)(=O)n2cc(-c3ccccc3)c(N)n2)cc1 | i | -28.6% | -24.3% | i | -2.1% | -13.5%[9.24 µM]
CCOC(=O)c1c(C)c(-c2ccccc2)n(CC(=O)Nc2cc(C)ccc2OC)c1C | i | -0.7% | nt | i | -16.7% | nt
COc1cc(Cl)nn(-c2ccccc2)c1=O | i | 7.5% | 3.4% | i | 7.2% | 8.6%
COCCNc1nc(N)c([N+](=O)[O-])c(Nc2ccc(F)cc2)n1 | i | 8.9% | 14.6µM* | i | 3.8% | ?
COc1ccccc1NS(=O)(=O)c1cccc(NC(=O)Nc2cccc(Cl)c2)c1 | ? | 14.1µM* | ? | i | ? | -6.4%
CC(=O)c1c(C)[nH]c(C(=O)Nc2nc(-c3ccc(-c4ccccc4)cc3)cs2)c1C | 14.6µM* | -28.3% | ? | 20.6µM* | ? | ?
N#Cc1ccccc1OCCCN1CCC(C(O)(c2ccccc2)c2ccccc2)CC1 | ? | nt | ? | 23.1µM* | nt | ?
O=C(/C=C/c1ccccc1[N+](=O)[O-])c1ccccc1Br | ? | -0.2% | 20.6µM* | ? | ? | ?
Cc1cc(C)cc(-n2c(SCC(=O)Nc3cccc(F)c3)nc3c([nH]c4ccccc43)c2=O)c1 | i | 1.3% | nt | i | 7.0% | nt
COc1ccccc1-c1cc(C(F)(F)F)nc(S(=O)(=O)CCCC(=O)Nc2ccccc2F)n1 | nt | 11.2µM* | nt | nt | 3.55µM* | nt
COc1ccc(Br)cc1CNC(=O)CN1C(=O)c2cccnc2Oc2ccc(C)cc21 | i | -11.4% | nt | i | ? | nt
CNC(=S)N1N=C(c2ccc(C)cc2)CC1c1ccc(Br)cc1 (stereo not given) | i | 1.6% | ? | 14.6µM* | -22.3% | -4.8%
COc1ccc(CN2CSC(=S)N(Cc3ccc(OC)cc3)C2)cc1 | i | 12.6µM* | 0.1% | i | ? | -3.4%
COC(=O)Nc1ccc(S(=O)(=O)N2CCCCC2C(=O)O)cc1 (stereo not given) | i | -1.0% | 27.6% | i | -0.6% | 17.0%
